Inconclusive results are not listed. Active and inactive are the calls of the source. How the source made its calls, unless noted: active means hit-call score of the fitted dose curve at least 0.9, where 1 is the maximum; inactive means score below 0.9.
Key:
[1] = ATG_TAL_CIS: Attagene CIS-FACTORIAL HepG2 Assay for human TAL Basal Promoter (AID 2282966); settings: HepG2 Attagene cis-factorial TAL promoter reporter; actives raise or lower the signal;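 further: background control endpoint measuring basal TAL promoter reporter mRNA not a specific factor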
Summary of the method: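 Transiently transfected HepG2 (cis-regulated reporter units), 24 h treatment, mRNA read by fluorescent CE after RT-PCR; bidirectional fit, DMSO baseline.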

[2] = ATG_TGFb_CIS: Attagene CIS-FACTORIAL HepG2 Assay for human Transforming Growth Factor (TGF) (AID 2282967); settings: HepG2 Attagene CIS TGFb reporter, mRNA transcription; actives raise or lower the signal
Summary of the method: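 HepG2 cells transiently transfected with cis-promoter-driven multiple reporter units measure endogenous TF activity; reporter mRNA quantified at 24 h by RT-PCR, FAM labeling, HpaI digestion and capillary electrophoresis. Bidirectional fit vs DMSO.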

[3] = ATG_VDRE_CIS: Attagene CIS-FACTORIAL HepG2 Assay for human Vitamin D Receptor Element (VDRE) (AID 2282968); settings: HepG2 VDRE cis-reporter transcription, actives raise or lower the signal
Summary of the method: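 Readout is VDRE-driven reporter mRNA reflecting endogenous factor activity in human HepG2 cells, sampled 24 h post-dose. Quantification used labelled RT-PCR products separated by capillary electrophoresis; bidirectional analysis relative to DMSO.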

[4] = target: Nuclear receptor subfamily 1 group I member 3 (Homo sapiens) (UniProt Q14994); experiment: ATG_CAR_TRANS: Attagene TRANS-FACTORIAL HepG2 Assay for human Constitutive Androstane Receptor (CAR) (AID 2282969; active means hit-call score of the fitted dose curve at least 0.9, where 1 is the maximum;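 further: activators raise reporter mRNA above DMSO so AC50 marks induction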); settings: HepG2 Attagene TRANS-FACTORIAL CAR reporter
Summary of the method: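 Signal is reporter mRNA induction relative to DMSO, measured 24 h after dosing by RT-PCR with fluorescent primer extension and capillary electrophoresis. Human HepG2 liver cells carried transiently transfected chimeric NR-Gal4/GAL4-UAS reporter constructs.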

[5] = target: X-box-binding protein 1 (Homo sapiens) (UniProt P17861); experiment: ATG_Xbp1_CIS: Attagene CIS-FACTORIAL HepG2 Assay for human X-box Binding Protein 1 (XBP1) (AID 2282972); settings: HepG2 XBP1 cis-element reporter, Attagene multiplex; actives raise or lower the signal
Summary of the method: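 Multiplexed cis-reporter readout in transfected HepG2 liver cells. Exposure lasted 24 hours. Activity in either direction was fitted against DMSO as negative control and baseline.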

[6] = ATG_M_19_TRANS: Attagene TRANS-FACTORIAL HepG2 Assay for M19 Transcription Factor (Internal Marker) (AID 2282974; active means hit-call score of the fitted dose curve at least 0.9, where 1 is the maximum); settings: HepG2 Attagene TRANS-FACTORIAL M19 internal marker reporter
Summary of the method: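 Measured here: internal-marker reporter transcript from HepG2 cells transfected with MRTUs, harvested at 24 h. cDNA PCR products were 6-FAM labelled by primer extension, cut with HpaI for 2 h at 37 C, and resolved by CE.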

[7] = ATG_GAL4_TRANS: Attagene TRANS-FACTORIAL HepG2 Assay for GAL4 (Internal Marker) (AID 2282976; active means hit-call score of the fitted dose curve at least 0.9, where 1 is the maximum); settings: HepG2 Attagene TRANS GAL4 internal marker reporter
Summary of the method: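 HepG2 cells transiently transfected with multiplexed GAL4-UAS reporter constructs were dosed for 24 h. Reporter mRNA was measured by RT-PCR, 6-FAM primer extension, HpaI digestion and capillary electrophoresis, and gain of signal was fitted relative to DMSO.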

[8] = target: Estrogen-related receptor gamma (Homo sapiens) (UniProt P62508); experiment: ATG_ERRg_TRANS: Attagene TRANS-FACTORIAL HepG2 Assay for human Estrogen-Related Receptor gamma (ERRg) (AID 2282977; active means hit-call score of the fitted dose curve at least 0.9, where 1 is the maximum;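 further: hits increase reporter signal over DMSO so potencies reflect activators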); settings: HepG2 Attagene TRANS reporter, ERRg transactivation
Summary of the method: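 Induction of reporter transcripts through a chimeric NR-Gal4 protein is quantified in transfected human HepG2 liver cells after 24 h chemical exposure, using RT-PCR with capillary electrophoresis detection and DMSO as baseline.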

[9] = target: Steroid hormone receptor ERR1 (Homo sapiens) (UniProt P11474); experiment: ATG_ERRa_TRANS: Attagene TRANS-FACTORIAL HepG2 Assay for human Estrogen-Related Receptor alpha (ERRa) (AID 2282971; active means hit-call score of the fitted dose curve at least 0.9, where 1 is the maximum); settings: HepG2 Attagene TRANS reporter, ERRa transactivation
Summary of the method: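 HepG2 cells transiently transfected with multiplexed GAL4-UAS reporter units reading chimeric ERRa-Gal4 activity; 24 h compound exposure. Reporter mRNA measured by RT-PCR, 6-FAM labelling, HpaI digest and capillary electrophoresis; gain of signal fitted versus DMSO baseline.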

[10] = target: Estrogen receptor (Homo sapiens) (UniProt P03372); experiment: ATG_ERa_TRANS: Attagene TRANS-FACTORIAL HepG2 Assay for human Estrogen Receptor alpha (ERa) (AID 2282970; active means hit-call score of the fitted dose curve at least 0.9, where 1 is the maximum); settings: HepG2 Attagene TRANS ERa GAL4 reporter, mRNA
Summary of the method: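 One of 30 multiplexed endpoints from a HepG2 TRANS system, this one reports ERa-Gal4-driven reporter mRNA. Transcripts were quantified 24 hours post-dosing by fluorescent RT-PCR and capillary electrophoresis, with activity scored as induction over DMSO.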

Measured: AC50

X-box-binding protein 1 (Homo sapiens), sequence (P17861 whole entry, looked up): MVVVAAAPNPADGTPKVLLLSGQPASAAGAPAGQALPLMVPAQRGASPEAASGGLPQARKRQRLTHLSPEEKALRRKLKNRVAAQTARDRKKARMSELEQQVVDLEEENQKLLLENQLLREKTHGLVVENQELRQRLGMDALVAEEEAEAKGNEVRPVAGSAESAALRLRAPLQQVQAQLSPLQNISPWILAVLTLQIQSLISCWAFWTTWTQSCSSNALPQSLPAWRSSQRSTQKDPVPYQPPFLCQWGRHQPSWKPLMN
Estrogen receptor (Homo sapiens), sequence (P03372 whole entry, looked up, the tested form may be a part): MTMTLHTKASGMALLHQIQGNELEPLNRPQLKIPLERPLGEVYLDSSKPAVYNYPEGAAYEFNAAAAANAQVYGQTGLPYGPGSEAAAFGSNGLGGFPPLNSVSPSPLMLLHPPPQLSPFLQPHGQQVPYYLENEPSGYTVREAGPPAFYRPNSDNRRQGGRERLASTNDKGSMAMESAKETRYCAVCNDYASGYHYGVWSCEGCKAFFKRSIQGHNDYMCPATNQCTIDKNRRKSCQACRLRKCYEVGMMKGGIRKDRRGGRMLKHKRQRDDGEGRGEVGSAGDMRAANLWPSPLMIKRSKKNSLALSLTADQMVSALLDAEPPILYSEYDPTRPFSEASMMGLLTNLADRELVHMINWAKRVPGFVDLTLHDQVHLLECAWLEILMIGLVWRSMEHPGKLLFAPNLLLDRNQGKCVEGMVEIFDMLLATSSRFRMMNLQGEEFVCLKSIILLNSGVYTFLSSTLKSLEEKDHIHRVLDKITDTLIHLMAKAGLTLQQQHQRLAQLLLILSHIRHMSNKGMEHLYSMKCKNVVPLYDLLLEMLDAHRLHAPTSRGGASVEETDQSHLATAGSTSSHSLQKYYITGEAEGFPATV
Nuclear receptor subfamily 1 group I member 3 (Homo sapiens), sequence (Q14994 whole entry, looked up, the tested form may be a part): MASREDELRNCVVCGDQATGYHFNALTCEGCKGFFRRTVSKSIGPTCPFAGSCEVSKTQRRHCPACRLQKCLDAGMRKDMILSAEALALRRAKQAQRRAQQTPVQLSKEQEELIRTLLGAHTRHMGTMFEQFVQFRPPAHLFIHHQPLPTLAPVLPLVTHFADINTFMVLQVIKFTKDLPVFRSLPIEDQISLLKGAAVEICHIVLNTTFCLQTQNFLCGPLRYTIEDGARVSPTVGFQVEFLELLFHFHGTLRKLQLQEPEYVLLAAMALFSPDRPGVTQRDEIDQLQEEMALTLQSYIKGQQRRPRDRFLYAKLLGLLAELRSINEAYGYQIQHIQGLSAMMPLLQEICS
Steroid hormone receptor ERR1 (Homo sapiens), sequence (P11474 whole entry, looked up, the tested form may be a part): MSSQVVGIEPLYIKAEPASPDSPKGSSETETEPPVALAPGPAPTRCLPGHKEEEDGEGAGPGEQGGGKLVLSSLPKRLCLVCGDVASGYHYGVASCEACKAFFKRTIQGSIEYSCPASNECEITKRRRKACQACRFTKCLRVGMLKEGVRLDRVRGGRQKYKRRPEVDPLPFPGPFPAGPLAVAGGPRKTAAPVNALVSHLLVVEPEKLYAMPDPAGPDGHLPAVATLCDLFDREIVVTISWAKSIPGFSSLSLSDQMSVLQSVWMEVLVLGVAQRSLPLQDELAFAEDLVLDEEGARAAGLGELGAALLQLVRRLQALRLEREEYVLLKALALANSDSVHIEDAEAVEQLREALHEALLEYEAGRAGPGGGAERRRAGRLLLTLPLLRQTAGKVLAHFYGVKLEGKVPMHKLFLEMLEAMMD
Estrogen-related receptor gamma (Homo sapiens), sequence (P62508 whole entry, looked up, the tested form may be a part): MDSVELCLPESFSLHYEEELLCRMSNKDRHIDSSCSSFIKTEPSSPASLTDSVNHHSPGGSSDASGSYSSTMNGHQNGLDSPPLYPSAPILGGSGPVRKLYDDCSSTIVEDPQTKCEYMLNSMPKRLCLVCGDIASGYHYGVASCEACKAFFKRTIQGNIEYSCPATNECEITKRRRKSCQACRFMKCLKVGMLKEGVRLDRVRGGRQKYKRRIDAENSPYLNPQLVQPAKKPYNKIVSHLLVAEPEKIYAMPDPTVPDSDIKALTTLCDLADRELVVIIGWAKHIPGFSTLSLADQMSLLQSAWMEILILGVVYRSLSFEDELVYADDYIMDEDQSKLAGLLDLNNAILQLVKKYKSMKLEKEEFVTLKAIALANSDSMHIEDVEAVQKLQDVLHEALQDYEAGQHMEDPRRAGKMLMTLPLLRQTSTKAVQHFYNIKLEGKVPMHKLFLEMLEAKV

Cc1ccc(O)c(C(C)(C)C)c1
inactive: [2] | [4] | [6]
active: [1] 181 µM | [3] 100 µM | [5] 142 µM

CC(=O)Nc1ccc(C)cc1C
not listed: [9] | [10]
inactive: all other assays above

CC(=O)OCCOC(C)=O
not listed: [8] | [9] | [10]
inactive: all other assays above

CCCCCCCCCCC(CO)CCCCCCCC (stereo not drawn)
inactive: [1] | [2] | [3] | [4] | [5] | [6]

CCCCCCCCCCCCCCCCCC(=O)OCC(CC)CCCC (stereo not drawn)
not listed: [8] | [9] | [10]
inactive: all other assays above

CC(C)(COC(=O)c1ccccc1)COC(=O)c1ccccc1
inactive: [1] | [4] | [5]
active: [2] 100 µM | [3] 45.8 µM

CC(C)(CO)[N+](=O)[O-]
not listed: [8] | [9] | [10]
inactive: all other assays above

CC(CCO)CCCC(C)(C)O (stereo not drawn)
not listed: [8] | [9] | [10]
inactive: all other assays above

O=C1CCCCCCCCCCOCCCCO1
inactive: [1] | [2] | [3] | [4] | [5] | [6]

COc1ccc(NC(=O)CC(C)=O)cc1
not listed: [8] | [9] | [10]
inactive: all other assays above

O=S(=O)(O)c1cccc2c(S(=O)(=O)O)cccc12
not listed: [8] | [9] | [10]
inactive: all other assays above

C=CC(=O)OCC(O)COc1ccccc1 (stereo not drawn)
active: [3] 26.2 µM | [5] 24.3 µM
inactive: [1] | [2] | [4]

C[Si](O[Si](C)(C)C)O[Si](C)(C)C
inactive: [1] | [2] | [3] | [4] | [5] | [6]

CC1(C)OC[C@@H]2O[C@@]3(C(=O)O)OC(C)(C)O[C@H]3[C@@H]2O1
not listed: [8] | [9] | [10]
inactive: all other assays above

Nc1cc([N+](=O)[O-])ccc1O
not listed: [10]
inactive: all other assays above

CN(C)c1ccc(O)c2c1C[C@H]1C[C@H]3[C@H](N(C)C)C(=O)C(C(N)=O)=C(O)[C@@]3(O)C(=O)C1=C2O
not listed: [8] | [9] | [10]
inactive: all other assays above

O=C(O)CCCCCCCC(=O)O
inactive: [1] | [2] | [3] | [4] | [5]

Cc1cccc(C)c1C
inactive: [1] | [2] | [3] | [4] | [5]

c1ccc2sc(SN(C3CCCCC3)C3CCCCC3)nc2c1
active: [2] 0.335 µM | [3] 4.65 µM
inactive: [1] | [4] | [5] | [6]

COC(C)CCO (stereo not drawn)
active: [3] 65.3 µM
inactive: [1] | [2] | [4] | [5]

CC(C)CCCCCCCOC(=O)c1ccc(C(=O)OCCCCCCCC(C)C)c(C(=O)OCCCCCCCC(C)C)c1
inactive: [1] | [2] | [3] | [4] | [5] | [6]

CC(=O)OCC=Cc1ccccc1
not listed: [10]
inactive: all other assays above

Cc1c(N(C)C)c(=O)n(-c2ccccc2)n1C
inactive: [1] | [2] | [3] | [4] | [5] | [7]

O=S(=O)(O)c1ccc(O)c2ncccc12
inactive: [1] | [2] | [3] | [10] | [5]

CNCCCC12CCC(c3ccccc31)c1ccccc12
inactive: [1] | [2] | [10]
active: [3] 15 µM | [5] 14.9 µM

CC(C)(C)C(=O)c1ccccc1
inactive: [1] | [2] | [3] | [10] | [5]

CC(C)=CCO
not listed: [4] | [8]
inactive: all other assays above

NC(N)=NC(=O)c1nc(Cl)c(N)nc1N
inactive: [1] | [2] | [3] | [10] | [5]

CCCCCCOC(=O)CC
not listed: [4] | [7] | [8]
inactive: all other assays above

NCCOCCO
not listed: [4] | [7]
inactive: all other assays above

Cc1ccc2n[nH]nc2c1
inactive: [1] | [2] | [3] | [10] | [5]

CC(=O)Nc1ccccc1O
inactive: [1] | [2] | [3] | [4] | [5] | [7]
